# Assay results taken from PubChem BioAssay AID2284082 (EPA ToxCast).
# Results filed as inconclusive are left out. Activity calls are given as the source filed them. Rule for the calls: active = hit-call score of the fitted dose curve at least 0.9, where 1 is the maximum; inconclusive = response in the unintended direction; inactive = score below 0.9.
# Target: human Akt2 (PKBbeta) AGC Kinase, AKT2 (gene 208) (UniProt P31751)
# Assay: ERF_FR_ENZ_hAKT2: Eurofins (ERF) Enzymatic Radiometric [Km ATP] KinaseProfiler LeadHunter Assay for human Akt2 (PKBbeta) AGC Kinase
# Experimental: ERF_FR_ENZ_hAKT2 is a biochemical, single-readout assay that uses extracted gene-proteins in a cell-free assay. Measurements were taken 0.5 hour after chemical dosing in a 96-well plate. See Akt2 (PKBbeta) Human AGC Kinase Enzymatic LANCE Assay [Km ATP], Cerep.ERF_FR_ENZ_hAKT2 is an assay component calculated from the ERF_FR_ENZ_hAKT2 assay. It is designed to measure enzyme activity using a type of enzyme reporter as detected by fluorescence intensity with LANCE technology.Data from the assay component ERF_FR_ENZ_hAKT2 was analyzed at the assay endpoint, ERF_FR_ENZ_hAKT2, in the positive analysis fitting direction relative to DMSO as the negative control and baseline of activity. Using a type of enzyme reporter, loss-of-signal activity can be used to understand changes in enzymatic activity as they relate to gene AKT2. To generalize the intended target to other relatable targets, this assay endpoint is annotated to the kinase intended target family, where the subfamily is serine/threonine kinase.
# PKBb (h) is incubated with 8 mM MOPS pH 7.0, 0.2 mM EDTA, 30 uM […], 10 mM MgAcetate and [g- 33P]-ATP (specific activity and concentration as required). The reaction is initiated by the addition of the Mg/ATP mix. After incubation for 40 minutes at room temperature, the reaction is stopped by the addition of phosphoric acid to a concentration of 0.5%. […]
# human Akt2 (PKBbeta) AGC Kinase, AKT2 (gene 208), sequence (P31751 whole entry, looked up): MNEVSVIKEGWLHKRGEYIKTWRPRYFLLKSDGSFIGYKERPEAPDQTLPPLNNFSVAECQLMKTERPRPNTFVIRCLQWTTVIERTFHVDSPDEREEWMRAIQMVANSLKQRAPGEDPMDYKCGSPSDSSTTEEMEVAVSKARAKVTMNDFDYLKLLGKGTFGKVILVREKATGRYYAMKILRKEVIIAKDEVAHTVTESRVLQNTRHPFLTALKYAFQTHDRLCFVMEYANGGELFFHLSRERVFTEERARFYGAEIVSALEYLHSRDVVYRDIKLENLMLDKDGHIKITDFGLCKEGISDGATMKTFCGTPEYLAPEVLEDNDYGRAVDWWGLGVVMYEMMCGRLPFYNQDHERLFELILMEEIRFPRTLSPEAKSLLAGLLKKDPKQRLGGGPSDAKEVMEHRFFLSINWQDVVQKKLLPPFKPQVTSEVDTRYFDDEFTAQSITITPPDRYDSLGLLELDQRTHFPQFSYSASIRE
row,Compound,outcome
1,Oc1ccc(O)cc1,inactive
